This passage reports cytotoxicity results from PubChem BioAssay AID620 (Sanford-Burnham Center for Chemical Genomics, 2007).

Screen size: about 87,000 compounds; about 360 (0.41%) were called active. The full list was thinned out, with actives kept by preference. A number with no mark means an inactive call. Rule as the data show it: active = cytotoxicity above about 50%; inactive = the rest.

A short description of this test: HT1080 cell viability loss – fluorescence readout (AID 620).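 Also: cells exposed to compound overnight then 4 h with Alamar Blue; 0% = vehicle DMSO and 100% = killing control.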 The conditions noted are these: at 10 µM, hits give high values.
Turning to `COc1ccc(-c2noc(CN3CCCCC3)n2)cc1OC`, the cytotoxicity is 11.9%. As for `CC(C)CCn1c(N)c(S(=O)(=O)c2cccs2)c2nc3ccccc3nc21`, the cytotoxicity was 57% (active).

With `Cc1cc(C(=O)NCCCN2CCN(C3CCCCC3)CC2)n(-c2ccccc2)n1`, the cytotoxicity was 13.2%. Turning to `O=C(c1ccccc1F)N1CCN(c2cccc(C(F)(F)F)c2)CC1`, the cytotoxicity is -6.8%. Next, `O=C(Nc1cccc(NC(=O)c2cccnc2Cl)c1)c1ccco1`: -4%; `CCOc1cccc(N2C(=O)CC(N3CCC(C(N)=O)(N4CCCCC4)CC3)C2=O)c1` (centres undefined): -6.9%; `CCOc1ccc(/C=C2/SC(=S)N(n3c(C)ccc3C)C2=O)cc1`: -16.1%. Next, `COc1cc(NC(=O)c2cccs2)c(C(=O)OCC(=O)NCc2ccccc2)cc1OC`: 9.6%. Regarding `COc1ccccc1N1CCN(C(=O)c2ccc(Cl)c(S(=O)(=O)NCc3ccco3)c2)CC1`, the cytotoxicity is 56.3% (active). Next, `c1ccc(-c2cc(-c3nc(-c4ccccn4)no3)c3ccccc3n2)cc1`: -10.1%; `COc1cccc(OCC(=O)Nc2c(C(=O)Nc3ccc(OC)cc3OC)oc3ccccc23)c1`: 2.3%. For `O=S(=O)(c1ccc2c(c1)nc(COc1ccc(Cl)cc1)n2CC1CCCO1)N1CCOCC1` (centres undefined), the cytotoxicity was 96.6% (active). Regarding `CCOC(=O)c1[nH]c(C)c(C(=O)Nc2ccc(F)cc2)c1C`, the cytotoxicity was -9.3%. Next, `Cc1ccc(-n2c(-c3ccc(Br)cc3)c[n+]3c2CCc2ccc4cccnc4c2-3)cc1`: 63.8% (active). The value for `COc1ccc(Br)cc1/C(C)=N/NC1=NCCN1` was -8.6%; that for `Cc1ccccc1NC(=O)c1cccc2nccnc12` was -4.6%. Next, `CC(C)Cc1nnc(NC(=O)CC(=O)Nc2ccccc2C(=O)O)s1`: -4.8%.

Take `CC1=C(C)/C(=N\OS(=O)(=O)c2ccccc2)C=CC1=O`: the cytotoxicity was 70.2% (active). For `CC(=O)N1C(=O)C2(C(C#N)=C(N)Oc3n[nH]c(-c4ccccn4)c32)c2ccccc21` (centres undefined), the cytotoxicity is 6.9%. For the compound `CCCOc1ccccc1C1CC(=O)Nc2cc3c(cc21)OCCO3` (centres undefined), the cytotoxicity is 58.6% (active).

Consider `Cc1nnc(SCC(=O)Nc2cc(C(F)(F)F)ccc2N2CCOCC2)o1`, for which the cytotoxicity was 7%. The value for `Cc1ccc2c(c1)[C@H]1OCC[C@H]1[C@@H](c1ccncc1)N2` was -2.2%; that for `CCOc1ccc(Nc2cc(C)nc(-n3nc(C)cc3C)n2)cc1` was 50.6% (active); that for `CCOc1cc(C(c2c(C)[nH][nH]c2=O)c2c(C)[nH][nH]c2=O)ccc1OS(=O)(=O)c1ccc(C)cc1` was -4.6%. Consider `Cn1c(=NC(=O)CN2C(=O)C3CC=CCC3C2=O)sc2ccccc21` (centres undefined), for which the cytotoxicity is -0.3%. With `CCOc1ccc(OCC)c(NC(=O)CN(C)S(=O)(=O)c2cnc[nH]2)c1`, the cytotoxicity is 11.3%. With `O=C(CNC(=O)c1ccc(Br)o1)Nc1cccc(-c2cnc3ccccc3n2)c1`, the cytotoxicity was -7.7%. The value for `COc1ccc(Nc2nc(N3CCCC3)c3ccccc3n2)cc1` was 19.5%. In the case of `CC(=O)N1[C@H](Cc2ccccc2)C=C[C@]1(C)C(=O)O`, the cytotoxicity was 6.6%. On to `CC(C(=O)Oc1ccc2c(c1)OCO2)N1C(=O)c2ccccc2C1=O` (centres undefined), for which the cytotoxicity is 3.4%. Next, `FC(F)(F)c1cc(-c2ccco2)nc(-n2nnc3ccccc32)n1`: -10.9%; `COc1ccc(S(=O)(=O)Nc2ccc(N(C)C(C)=O)cc2)cc1`: 4.3%. For `CCOC(=O)c1c(C)sc2c1N(C(=O)CCl)c1cc(Cl)ccc1S2`, the cytotoxicity was 87.2% (active).

On to `COc1ccc(S(=O)(=O)Cc2ccc(C(=O)N3CCN(c4cccc(C)c4)C(C)C3)o2)cc1` (centres undefined), for which the cytotoxicity was 52.2% (active). The value for `CCN(CC)S(=O)(=O)c1cccc(C(=O)Nc2ccc(Cl)cn2)c1` was -7.6%; that for `Cc1occc1C(=O)Nc1ccc2c(c1)OCCO2` was 11.2%. The value for `CCOC(=O)N1CCN(C(=O)c2cc(-c3ccc(OCC)cc3)nc3ccccc23)CC1` was 54.9% (active). Regarding `COc1ccccc1N1CCN(Cc2nc(N)nc(Nc3ccc(C)cc3)n2)CC1`, the cytotoxicity is -2.7%. Next, `COc1ccc(CN(Cc2cccnc2)S(=O)(=O)c2ccc(-n3cnnn3)c(C)c2)cc1OC`: -6.9%; `Cc1c(C(N)=O)sc2ncn(CC(=O)N3CCC(C)CC3)c(=O)c12`: 0.9%; `CCCCCc1ccc(-c2ccc(=O)[nH]n2)cc1`: 15.3%. Next, `CCc1cc(C)c(O)c(CC)n1`: -4.2%.

For `CC(C)N=C(NC#N)SCc1ccccc1`, the cytotoxicity is 0.9%.

Turning to `CC(=O)NC1=NN(C(C)=O)C(C)(c2cccs2)S1` (centres undefined), the cytotoxicity was 65.3% (active). The value for `CCOC(=O)c1c(C)[nH]c2cc(Br)c(OC)cc12` was -9%; that for `O=C(Nc1ccc(CN2CCOCC2)cc1)c1cc2ccccc2o1` was 8.9%. With `COc1ccc2nc(NC(=O)CCn3cccc3)sc2c1`, the cytotoxicity is 2.1%. With `CCOc1ccc(NC(=O)c2cc3cc4ccc(OC)cc4nc3o2)cc1`, the cytotoxicity was -4.9%. Consider `Cc1ccc(S(=O)(=O)Nc2cccc3cccnc23)cc1`, for which the cytotoxicity was -3%. Next, `O=C(CCn1c(=O)sc2ccccc21)NCc1ccccc1`: 0%; `CCOC(=O)CNc1c(-c2ccc(O)cc2)nc2ccc(Cl)cn12`: 36.6%; `COCCNC(=O)COC(=O)/C=C/c1c(C)nn(Cc2ccc(Cl)cc2Cl)c1Cl`: 5.2%. The value for `Cc1nc2ccc(NC(=O)Cc3ccsc3)cc2s1` was -7.3%. The value for `COc1cc(CNc2ccccc2SC)cc(OC)c1OC` was -30.4%; that for `COc1ccc(Cl)cc1NS(=O)(=O)c1ccc(OC)c(OC)c1` was -2.2%. Regarding `Cc1cc(=O)oc2cc(OCC3CC(c4ccccc4)=NO3)ccc12` (centres undefined), the cytotoxicity is 8.1%. As to `Nc1cccc(Nc2nc(OC(C(F)(F)F)C(F)(F)F)nc(OC(C(F)(F)F)C(F)(F)F)n2)c1`, the cytotoxicity is -15.3%.

As to `Cc1ccc(NC(=O)C2(N(CC(C)C)C(=O)Cn3nnnc3N)CCCCC2)cc1`, the cytotoxicity is 3%.

On to `COc1cccc2c1C(=O)c1c(O)c3c(c(O)c1C2=O)C[C@@](O)(C(=O)CO)C[C@@H]3O[C@H]1C[C@H](N)[C@H](O)[C@H](C)O1`, for which the cytotoxicity is 53.8% (active).

Take `CNC(=O)CN1C(=O)CSc2ncccc21`: the cytotoxicity is -11.8%.

Regarding `Cc1cccc(NS(=O)(=O)c2cc(C(=O)N3CCN(C)CC3)ccc2C)c1`, the cytotoxicity is -3.1%.

As for `Cc1cc(C(=O)CSc2nnc(-c3ccccc3F)o2)c(C)n1Cc1cccs1`, the cytotoxicity was -6.5%.

For `Cc1ccc(-n2c(SCC(=O)OC(C)C)nnc2-c2cnccn2)cc1`, the cytotoxicity is 0.6%. On to `O=C(C1CC1)N1CCCN(C(=O)C2CC2)CC1`, for which the cytotoxicity was 1.3%.

For the compound `CS(=O)(=O)N(CC(=O)N1CCN(c2ccccc2)CC1)C1CCCCC1`, the cytotoxicity is -5.1%. Next, `CC(=O)Nc1cc(-c2ccc(Cl)cc2)nn1-c1ccccc1`: 1.4%; `c1ccc(Nc2ccccc2Nc2ccccn2)nc1`: 0.4%. For `CCn1ncc(C2=NOC(C(=O)Nc3ccc(C)cc3)C2)c1C` (centres undefined), the cytotoxicity was 7.8%. Regarding `Oc1ccc(-c2csc(-c3ccccc3)n2)cc1O`, the cytotoxicity was 15.6%.

As to `COC(=O)[C@H](CCSC)NC(=O)Nc1ccc(OC)c(Cl)c1`, the cytotoxicity was -10.8%. The value for `COc1ccccc1NC1=NC(c2ccc(Cl)cc2)N=C(N)N1` (centres undefined) was 60.5% (active); that for `CCOc1ccc(N(CC(=O)Nc2ccccc2C)S(=O)(=O)c2c(C)noc2C)cc1` was 54.9% (active); that for `CCOC(=O)c1[nH]c(C)c(C(=O)Nc2cccc(Cl)c2C)c1C` was 33.8%.

Take `c1ccc(-c2nnc(-c3ccccn3)nc2NC2CCCCC2)cc1`: the cytotoxicity is 50.7% (active). The value for `COc1ccc(OCCSc2nnc3sc4ccccc4n23)cc1` was -2.4%. The value for `Cc1cc(C(=O)CSc2nnnn2C)c(C)n1-c1ccc2c(c1)OCCO2` was 13.4%.

In the case of `CC(C)NC(=O)c1ccccc1-c1nc(-c2ccccc2Cl)no1`, the cytotoxicity was 50.9% (active). The value for `COc1cc(C(=O)Nc2nnc(CC(=O)N3CCOCC3)s2)cc(OC)c1OC` was -1%.

Turning to `COC(=O)CN1C(=O)C2(C(C#N)=C(N)Oc3c2c(C)nn3-c2ccccc2)c2ccccc21` (centres undefined), the cytotoxicity is -65.1%. Next, `COC(=O)Cn1nc(-c2ccccc2)c2ccccc2c1=O`: 5.9%; `CCOCCCNC(=O)c1ccc(OC)cc1`: -2.5%. `C=C(C)CSc1nc(C)c(Cc2ccccc2)c(=O)[nH]1`: the cytotoxicity is -0.4%. Turning to `CC(C)C1N(c2ccccc2)C(N)=C(C#N)C1(C#N)C#N` (centres undefined), the cytotoxicity was -5.5%. Next, `c1ccc(CNCCN2CCNCC2)nc1`: 6.5%. The value for `CCOC(=O)CSc1nc(-c2ccccc2)cc(C(F)(F)F)n1` was -7.2%; that for `COc1ccc(OC)c(NC(=O)CN(c2ccc(C)cc2)S(=O)(=O)c2c(C)noc2C)c1` was 2.3%. For the compound `Fc1ccc(Br)cc1C1C=C(c2ccc(Br)s2)Nc2ncnn21` (centres undefined), the cytotoxicity was 62.6% (active). The value for `CCc1ccccc1NC(=O)CN1C(=O)C2CCCN2c2ncc(Cl)cc21` (centres undefined) was -1.2%. Next, `COc1ccc(C(=O)N2CCc3cc(OC)c(OC)cc3C2)cc1OC`: -5.5%; `COc1ccc(OC)c(S(=O)(=O)Nc2cc(OC)c(Cl)cc2OC)c1`: 9.8%; `CN(C)c1ccc(-c2nn3c(-c4ccc(Cl)cc4)nnc3s2)cc1`: -10.2%. Take `CS(=O)(=O)N(CC(=O)N1CCCCC1)c1sc2c(c1C#N)CCCC2`: the cytotoxicity is 15.6%. Take `CN1Cc2cc(C(=O)c3ccccc3O)cnc2NC1=O`: the cytotoxicity is -10.1%. In the case of `O=C(Nc1ccc(N2CCN(Cc3ccccc3)CC2)cc1)c1ncn[nH]1`, the cytotoxicity is -2.9%. `COc1ccc(C2C(C#N)=C(C)NC3=C2C(=O)c2ccccc23)cc1` (centres undefined): the cytotoxicity is 3%. With `O=C(NCC(c1ccc(F)cc1)N1CCOCC1)c1ccc(Br)o1` (centres undefined), the cytotoxicity is -5.4%. As for `N#CC1=C2SCC(O)(c3ccccc3)N2C(=O)CC1c1ccccc1F` (centres undefined), the cytotoxicity is 4.1%.

As to `CCc1c(C)sc(NC(=O)C2CCCO2)c1C#N` (centres undefined), the cytotoxicity was 0.6%.

For `Cc1cccc(OCC(=O)NCCN2CCOCC2)c1`, the cytotoxicity is 5.4%.
